smiles,measurement,setting,value
CCn1c(-c2nonc2N)nc2cncc(C(=O)N3CC[C@H](N)C3)c21.Cl [SB-772077-B],Kinases covered,PIM1,PIM1
O=C1Nc2ccc(I)cc2C1=Cc1cc(Br)c(O)c(Br)c1 [GW305074X],Kinases covered,PIM2,PIM2
NCC1CNC(=O)c2cc3ccc(C(=O)Nc4cccnc4)cc3n2C1 (stereo not drawn) [BI00614644],Kinases covered,PIM3,PIM3
O=C(c1ccc(-c2cc(-c3c[nH]nc3-c3ccccn3)ccn2)cc1)N1CCCC1 [GW792479],Kinases covered,PIP4K2C,PIP4K2C
Nc1nccc(-c2c(-c3ccc(F)cc3)ncn2C2CCN(Cc3ccccc3)CC2)n1 [SB-219980],Kinases covered,PIP4K2C,PIP4K2C
CCCc1cc(N2CCCN(C)CC2)nc2sc3c(N)ncnc3c12 [BI00604564],Kinases covered,PIP5K1C,PIP5K1C
CC(C)N1CC(=O)N(C)c2cnc(Nc3cccc(S(=O)(=O)CCN4CCOCC4)c3)nc21 [BI00009348],Kinases covered,PIP5K1C,PIP5K1C
same,Kinases covered,PIP5K2C,PIP5K2C
Cc1cc(NC(=O)c2cccc(NC(=O)/C=C/CN(C)C)c2)ccc1Nc1nccc(-c2cccnc2)n1 [JNK-IN-7],Kinases covered,PIP5K2C,PIP5K2C
COc1cc2ncn(-c3cc(OCC4CCCO4)c(C(N)=O)s3)c2cc1OC (stereo not drawn) [GSK204607],Kinases covered,PLK1,PLK1
same,Kinases covered,PLK2,PLK2
same,Kinases covered,PLK3,PLK3
C[C@@H](Oc1cc(-n2cnc3ccc(CN4CCN(C)CC4)cc32)sc1C(N)=O)c1ccccc1C(F)(F)F [GSK461364],Kinases covered,PLK1,PLK1
COc1cc2ncn(-c3cc(OCc4ccncc4)c(C(N)=O)s3)c2cc1OC [GSK336313],Kinases covered,PLK2,PLK2
CCn1c(-c2nonc2N)nc2cncc(CNC3CCNCC3)c21 [SB-747651A],Kinases covered,PRK2,PRK2

# From paper PMC7826789 (International Journal of Molecular Sciences, 2021)
